About 1,000 (0.29%) of roughly 340,000 compounds were called active. Cut-off read from the data, not from the text of the source: inconclusive = inhibition above about 27% without an active follow-up result; inactive = below that. Only a sample is shown. Measured potencies and affinities stand elsewhere.
assay: NS1A inhibition, H1N1 influenza, cell based functional assay (AID 504329); conditions: percent inhibition, at 12.5 µM, hits give high values

Structure (SMILES) | inhibition
CCN(CC)c1ccc(N=Nc2nn(C)c(C)c2[N+](=O)[O-])cc1 | 9.15% (inactive)
CCN(Cc1ccccc1)c1ccc(/C=N/NS(=O)(=O)c2ccc(C)c([N+](=O)[O-])c2)cc1 | -1.19% (inactive)
Cn1c2c(c(=O)n(C)c1=O)C(c1ccc(F)cc1)C(C#N)=C(N)O2 (stereo not given) | -0.36% (inactive)
Cc1cccc(/C=N/NC(=O)c2ccc(NC(=O)c3ccccc3C)cc2)n1 | -6.91% (inactive)
CCNC(=O)C(=O)N1CCC2(CC1)OCCN2S(=O)(=O)c1ccc(C)cc1 | 5.17% (inactive)
CCC(=O)/C=C1\Sc2ccc(OC)cc2N1CCO | 7.02% (inactive)
CCC(/C=C1\Sc2ccc(OC)cc2N1CC)=C\c1sc2ccc(OC)cc2[n+]1CCCS(=O)(=O)[O-] | -0.43% (inactive)
O=C(COC(=O)/C=C/c1ccccc1[N+](=O)[O-])NC1CC1 | 0.04% (inactive)
OCCN(Cc1ccccc1)Cc1ncccc1O | -15.6% (inactive)
CCN(CC)Cc1ccccn1 | 0.25% (inactive)
CCn1c(SCC(=O)NC(C)c2ccccc2)nc2ccccc21 (stereo not given) | 6.4% (inactive)
COc1ccc(C(C)(C)C)cc1NC(=O)COC(=O)CSCc1c(C)noc1C | 12.6% (inactive)
COC(=O)C1=C(C(=O)OC)SC(=C2C(=S)C(C)(C)N(C(=O)CC(C)C)c3ccccc32)S1 | 18.9% (inactive)
COC(=O)C1=C(C(=O)OC)SC(=C2C(=S)C(C)(C)N(C(=O)C(C)C)c3ccccc32)S1 | 26.5% (inactive)
CC(=O)C1=C(C)N(Cc2ccccc2)C(=O)N[C@H]1c1cccc(F)c1 | -6.27% (inactive)
CC(C)=C(NC(=O)c1ccccc1)C(=O)Nc1ccc(C(=O)O)cc1 | -12.3% (inactive)
O=C1C=C(O)c2cccc(O)c2C1=O | 3.19% (inactive)
O=C1C(=O)c2c(ccc3ccccc23)-c2ccccc21 | 0.1% (inactive)
CC(=O)c1ccc(S(=O)(=O)N(CCCO)Cc2cc3cc4c(cc3[nH]c2=O)OCCO4)cc1 | -6.83% (inactive)
COCCNC(=S)Nc1ccc2nc(N3CCN(C)CC3)cc(C)c2c1 | 8.16% (inactive)
O=C(CNS(=O)(=O)c1ccccc1)Nc1ccccc1Br | -10.4% (inactive)
Cc1c(NC(=S)N/N=C/C=C/c2ccc([N+](=O)[O-])cc2)c(=O)n(-c2ccccc2)n1C | 1.25% (inactive)
Cc1c(NC(=S)N/N=C/c2ccc(O)cc2)c(=O)n(-c2ccccc2)n1C | -9.33% (inactive)

Structure (SMILES) | inhibition
Cc1c(NC(=S)N/N=C/c2cc([N+](=O)[O-])ccc2O)c(=O)n(-c2ccccc2)n1C | 2.17% (inactive)
Cc1c(NC(=S)N/N=C/c2ccc(Br)cc2)c(=O)n(-c2ccccc2)n1C | 0.4% (inactive)
CCCOc1ccc(/C=N/NC(=O)CSCc2ccc([N+](=O)[O-])cc2)cc1OCC | -9.68% (inactive)
CC(C)CN(C(=O)C1CCCO1)C1CCS(=O)(=O)C1 (stereo not given) | -6.34% (inactive)
O=C(Oc1coc(CSc2ncccn2)cc1=O)c1cccs1 | -4.51% (inactive)
COC(=O)C1=C(CSc2nccn2C)NC(=O)NC1c1cc(C)ccc1C (stereo not given) | 1.93% (inactive)
Cc1c(OC(C)C(=O)NCc2ccccn2)ccc2c3c(c(=O)oc12)CCCC3 (stereo not given) | -4.86% (inactive)
C=CCOc1ccc(/C=N/NC(=O)CC(=O)NC2CCCCC2)cc1 | 6.03% (inactive)
CC1(C(=O)Nc2nc3ccc(S(C)(=O)=O)cc3s2)CC1(Cl)Cl (stereo not given) | 5.4% (inactive)
O=C(O)c1ccc(N=N/C(=N\Nc2ccc(C(=O)O)cc2)c2ccccc2)cc1 | 15.3% (inactive)
O=C(O)c1cccc(NN=C2c3ccccc3-c3ccccc32)c1 | 10.1% (inactive)
CC(=O)c1cccc(NC(=O)CN2C(=O)NC(C)(c3ccc4c(c3)OCCCO4)C2=O)c1 (stereo not given) | 2.48% (inactive)
COc1ccccc1CNC(=O)Cn1cc([N+](=O)[O-])ccc1=O | -14% (inactive)
Cc1cccnc1Nc1nc(-c2ccccc2)cs1 | -4.02% (inactive)
c1ccc(Nc2nc(-c3ccccn3)cs2)cc1 | 8.8% (inactive)
Cc1cccc(Nc2nc(-c3cccs3)cs2)n1 | 8.74% (inactive)
Cc1cccnc1Nc1nc(-c2ccc(O)cc2)cs1 | 5.7% (inactive)
CCCc1nnc(NC(=O)CCC(=O)N2CCN(CCOC(c3ccccc3)c3ccccc3)CC2)s1 | 0.42% (inactive)
O=CNCC(=O)NC1CCCCCC1 | -2.65% (inactive)
Cc1ccc(OCC(=O)N/N=C/c2cccnc2)cc1C | -11% (inactive)
O=C1NC(=O)C(CC(=O)N(c2ccccc2)C2(C(=O)NC3CCCC3)CCCCC2)N1 (stereo not given) | -0.63% (inactive)
CC(Oc1ccc(Cl)cc1Cl)C(=O)Nc1ccc(N2CCN(C)CC2)cc1 (stereo not given) | 9.83% (inactive)
CCOC(=O)N1CCN(C2=C(NS(=O)(=O)c3ccc(NC(C)=O)cc3)C(=O)c3ccccc3C2=O)CC1 | 12.4% (inactive)

Structure (SMILES) | inhibition
CCN1CCN(C2=C(NS(=O)(=O)c3ccccc3)C(=O)c3ccccc3C2=O)CC1 | -3.88% (inactive)
Cc1ccc(S(=O)(=O)NCC(=O)N2CCN(c3ccccc3F)CC2)cc1 | 11.9% (inactive)
CCN1CCN(C2=C(NS(=O)(=O)c3ccc(C)cc3)C(=O)c3ccccc3C2=O)CC1 | 10.6% (inactive)
CC(=O)Nc1ccc(S(=O)(=O)NC2=C(N3CCN(Cc4ccccc4)CC3)C(=O)c3ccccc3C2=O)cc1 | 12.6% (inactive)
Cc1ccc(S(=O)(=O)CC(=O)N2CCN(c3ccccc3F)CC2)cc1 | 2.84% (inactive)
CCOC(=O)N1CCN(C2=C(NS(=O)(=O)c3ccccc3)C(=O)c3ccccc3C2=O)CC1 | 18.6% (inactive)
Cc1ccc(S(=O)(=O)Nc2nc3ccccc3nc2N2CCN(c3ccccc3F)CC2)cc1 | -0.57% (inactive)
CC(C)(C)NC(=O)C12CC3CC(CC(Cl)(C3)C1)C2 | 1.34% (inactive)
O=C(COC(=O)c1ccc(Br)c(S(=O)(=O)N2CCOCC2)c1)NC1CC1 | -5.17% (inactive)
CCOC(=O)c1cc(S(=O)(=O)NC2CCC(C)CC2)cn1C (stereo not given) | -6.39% (inactive)
CCCOc1ccc(NC(=O)C(=O)NCCCn2ccnc2)cc1 | -6.26% (inactive)
Cc1cccc(Oc2cnn(C(C)(C)C)c(=O)c2Cl)c1 | -1.49% (inactive)
CCOC(=O)N1CCN(c2ccccc2O)CC1 | -11.3% (inactive)
CCOC(=O)c1c(C)oc2c1C(=O)c1ccccc1C2=O | 15.3% (inactive)
O=C1c2ccccc2-c2c1cccc2C(=O)N1CCN(C(=O)c2ccco2)CC1 | 0.55% (inactive)
O=C(O)CCCNc1cc(N2CCN(C(=O)c3ccco3)CC2)c2noc3c2c1C(=O)c1ccccc1-3 | 25.1% (inactive)
CCOC(=O)N1CCN(c2cc(NCCO)c([N+](=O)[O-])c3nonc23)CC1 | -0.42% (inactive)
CC(=O)OCCNc1cc(Sc2nc3ccccc3[nH]2)c2nonc2c1[N+](=O)[O-] | -9.31% (inactive)
CCOC(=O)c1c(C)nc2c(c1-c1ccccc1)C(=O)c1ccccc1-2 | -17.6% (inactive)
CN1CCN(c2ccc(Cl)cc2NC(=O)CC2OC(=O)c3ccccc32)CC1 (stereo not given) | -6.08% (inactive)
CCOC(=O)CC(=O)CSc1nc(C)nc2c1oc1ccccc12 | 2.82% (inactive)
O=C(NCCCN1CCOCC1)C(=O)NCC1OCCCN1S(=O)(=O)c1cc(F)ccc1F (stereo not given) | -1.53% (inactive)
COC(=O)c1cc(C)sc1NC(=S)N1CCN(CCc2ccccc2)CC1 | 4.17% (inactive)

Structure (SMILES) | inhibition
CCN1CCN(c2ccc(NC(=O)c3ccc4c(c3)OCCO4)cc2C)CC1 | -4.06% (inactive)
COc1cccc(CCc2nc3ccccc3c(=O)n2N)c1 | -4.28% (inactive)
COc1ccc(S(=O)(=O)n2nc(-c3ccc(Cl)cc3)cc2N)cc1 | 2.77% (inactive)
CCN(CC(=O)Nc1c(F)cccc1F)C(=O)c1cc([N+](=O)[O-])ccc1N1CCOCC1 | -7.79% (inactive)
Cc1cc(C)nc(NS(=O)(=O)c2ccc(NC(=S)NC(=O)C3CCCC3)cc2)n1 | -7.03% (inactive)
COC(=O)c1ccccc1NC(=O)N1CCN(c2ccc(OC)cc2)CC1 | 12% (inactive)
COc1cc(-c2cc(C(=O)OCC(=O)NC3CC3)c3ccccc3n2)cc(OC)c1OC | -4.4% (inactive)
COc1ccc(C(=O)Nc2cnn(Cc3c(F)cccc3Cl)c2)cc1OC | -4.35% (inactive)
O=C(N[C@H]1CP(=O)(Oc2ccccc2)O[C@H](COCc2ccccc2)[C@H]1O)C(Cl)(Cl)Cl (stereo not given in full) | -20.9% (inactive)
CCOC(=O)c1ccc2ncc(C(=O)OCC)c(Nc3ccc(N4CCOCC4)cc3)c2c1 | 28.6% (inactive)
CCOC(=O)c1cnc2ccc(C)cc2c1NCCN1CCOCC1 | -11.3% (inactive)
O=c1[nH]c(=S)[nH]cc1Oc1ccccc1 | -0.47% (inactive)
CC(=O)N1c2ccc(S(=O)(=O)N3CCCC(C(=O)Nc4ccc(F)cc4)C3)cc2CC1C (stereo not given) | 1.22% (inactive)
CC1CCN(C2CCN(S(=O)(=O)c3ccc(F)cc3)CC2)CC1 | -14.4% (inactive)
CNCC(=O)Nc1c(C)n[nH]c1C | -3.79% (inactive)
Cc1n[nH]c(=S)n(/N=C/c2cccs2)c1=O | -10.9% (inactive)
COc1ccccc1OCC(=O)Nn1c(=S)[nH]c2ncccc2c1=O | -1.5% (inactive)
Cc1nn2c(=S)[nH]nc2[nH]c1=O | 5.07% (inactive)
COc1cc(C)ccc1OCC(=O)NC1CCCCCC1 | -0.58% (inactive)
CCC(C)NC(=O)COCc1cc(-c2ccc3c(c2)OCO3)on1 (stereo not given) | -7.2% (inactive)
COc1ccc(-c2sc3cc4c(cc3c2-c2ccc3c(c2)OCCO3)OCO4)cc1 | -11.4% (inactive)

— PubChem BioAssay AID504329 (Southern Research Specialized Biocontainment Screening …, 2011)
